# Compound activity as filed in PubChem BioAssay.
# Shiga inhibitor – A qHTS for Small Molecule Inhibitors of Shiga Toxin | Vero cells, Shiga toxin protein synthesis inhibition reporter | inhibition, % at 38.7 µM | hit rate 9.2% among 290,000 | AID 2315, 2010; in the data active = inhibition mostly above about 28%, no sharp cut-off; inactive = mostly below about 43%; also: 0% is about no effect
# Pf growth 96h – Primary qHTS for delayed death inhibitors of the malarial parasite plastid, 96 hour incubation. hit rate 6.9% among 320,000. Potency, µM (titrated, usually from 28.7 µM), without a hit: at the highest dose activity change, negative = inhibition, actives largely listed as inhibitors. P. falciparum luciferase reporter growth, 96 h. AID 504834, 2011; also: potency is read from the fitted curve at half-maximal effect; % is scaled to controls: 0 for no effect and ±100 for the full control effect
#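 96 h incubation, 37 C, 5% CO2, of luciferase-reporter P. falciparum-infected RBCs (2% hematocrit, 0.05% parasitemia final) with test compounds; endpoint luminescence.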
# Pf growth 48h – Primary qHTS for delayed death inhibitors of the malarial parasite plastid, 48 hour incubation. P. falciparum luciferase growth in erythrocytes, 48 h. hit rate 5.9% among 310,000. Potency, µM (top dose mostly 28.7 µM), inactives show at the highest dose activity change, negative = inhibition, most hits filed as inhibitors. AID 504832, 2011; also: potency is read from the fitted curve at half-maximal effect; % is scaled to controls: 0 for no effect and ±100 for the full control effect
#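 Growth was read as firefly luciferase luminescence after a 48 h, 37 C, 5% CO2 exposure of compounds to reporter-bearing P. falciparum cultures (0.1% parasitemia, 2% hematocrit final) in Albumax-supplemented RPMI 1640.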
# CHX counter – Cycloheximide Counterscreen for Small Molecule Inhibitors of Shiga Toxin; cell reporter, cycloheximide protein synthesis inhibition counterscreen; hit rate 12% among 300,000; max response, %; in the data active = max response mostly above about 13%, no sharp cut-off; inactive = mostly below about 14%; also: read at 38.3 µM for the half of the compounds with a filed dose; 0% is about no effect
# LASV entry inh – qHTS for Inhibitors of binding or entry into cells for Lassa Virus; hit rate 1.2% among 300,000; Potency, µM (highest dose often 37.9 µM), for the others: at the top dose activity change, negative = inhibition, usual class: inhibitors; Lassa virus pseudotype entry inhibition, cell reporter; calls by dose curve; tested in HEK293 cells; also: potency is read from the fitted curve at half-maximal effect; % is scaled to controls: 0 for no effect and ±100 for the full control effect; nearly all actives have a fitted effect of over 50% in size
# Marburg entry inh – qHTS for inhibitors of binding or entry into cells for Marburg Virus; Marburg virus pseudotyped entry inhibition, cell reporter; Potency, µM (top dose mostly 37.8 µM), without a hit: at the top dose activity change, negative = inhibition, usual class: inhibitors; hit rate 1.8% among 300,000; calls by dose curve; tested in HEK293 cells; also: potency is read from the fitted curve at half-maximal effect; % is scaled to controls: 0 for no effect and ±100 for the full control effect
# Active calls of the source: *; ? = inconclusive; · = no result given; + = active, no number; [ ] = another dose, or the depositor's remark. This is a sample that favours compounds with a hit; in the whole collection about 19% have one here. Unless noted, calls follow the shape of the dose curve; as a rule, active = well fitted inhibition curve with a large enough effect; inconclusive = small, poorly fitted or top-dose-only effect, or another doubt; inactive = no such curve, though single readings can be large or run the other way.
SMILES,Shiga inhibitor,Pf growth 96h,Pf growth 48h,CHX counter,LASV entry inh,Marburg entry inh
Cc1nc(SCc2ccccc2C)n[nH]1,+,-15%,15%,19*,5%,28%
O=C(C[n+]1cccc(Br)c1)c1ccccc1,-5,4%,-2%[0.00184 µM],-8,-16%[46.1 µM],24%[46.1 µM]
O=C(NNC(=O)c1ccccc1[N+](=O)[O-])Nc1ccc(Cl)cc1,35,0%,16%,14,14%,?
COc1ccc(NS(=O)(=O)c2ccc(NC(=O)Cc3cccs3)cc2)cc1,-6,?,-11%,-3,?,?
C=CCNC(=S)Nc1cc(S(=O)(=O)N2CCOCC2)ccc1-n1cncn1,-10,31%,-1%,3,1%,-6%
C=CCNC1=C(Cl)C(=O)c2ccccc2C1=O,+,16%,2.9µM*,1,?,?
CCCN(C(=O)c1ccco1)c1nnc(-c2ccccc2C)s1,132*,-8%,0%,94*,·,·
CCCCc1cc(=O)oc2c(CN3CCN(C)CC3)c(O)ccc12,6,?,12µM*,5,-2%[46.1 µM],-1%[46.1 µM]
CC1(C)SC2C(C(=O)O)N=C(Cc3ccccc3)N2C1C(=O)O (configuration not stated),·,·,·,·,0%[46.1 µM],-5%[46.1 µM]
CCOC(=O)c1cnc(-n2nc(C)cc2C)nc1N1CCOCC1,-8,?,14%,-1,9%,-13%
O=C1CC(NNc2nc3ccccc3s2)C(=O)N1c1ccc(F)cc1 (configuration not stated),2,21%,4%,1,?,7%[46.1 µM]
CN(C(=O)c1ccco1)c1nnc(-c2ccc(F)cc2)s1,85*,2%,130%,51*,-14%,-11%[46.1 µM]
CCOc1ccc(Br)cc1S(=O)(=O)NCc1ccc(S(N)(=O)=O)cc1,-8,-19%,-7%,-2,3%,-29%
CCOC(=O)c1c(C)[nH]c(C(=O)CSc2nccc(C)n2)c1C,87*,70%,85%,37*,?,4%[46.1 µM]
Cc1nn(CCCC(=O)Nc2cccc(C(F)(F)F)c2)c(=O)c2nn(-c3ccccc3)c(C)c12,·,·,·,·,22%[46.1 µM],·
CCC(C(=O)Nc1cc(C(=O)Nc2cc(C)ccn2)ccc1Cl)c1ccccc1 (configuration not stated),52,8.3µM*,8.3µM*,19*,-17%,?
C=CCc1cc(/C=N\NC(=O)CSc2nnc(CCCc3ccc(OC)c(C)c3)o2)cc(OC)c1O,-21,2.9µM*,3.7µM*,-1,?,-2%
COc1cc(Cl)ccc1OCc1cc(C(=O)N2CCCCC2c2cccnc2)no1 (configuration not stated),32,?,?,17*,·,·
CC(=O)N1N=C(c2cccc(Cl)c2)OC1c1cccc([N+](=O)[O-])c1 (configuration not stated),-8,?,?,-3,?,1%
O=C(C1CC1)N1N=C(c2ccc(F)cc2)CC1(O)C(F)(F)F (configuration not stated),·,12µM*,13%,0,6%,11%
CCc1ccc(Nc2n[n+](-c3ccccc3)c(-c3ccc(OCc4ccccc4)cc3)s2)cc1,14,2.9µM*,?,19*,·,·
Cc1ccc(CNC(=O)CSc2nc3ccsc3c(=O)n2Cc2ccccn2)cc1,22,-6%,46%,1,3%,24%[46.1 µM]
CCOC(=O)c1cc(-c2ccccc2)sc1NC(=O)c1cc(OC)c(OC)c(OC)c1,8,?,20%,-4,3%,8%
CC(OC(=O)c1cc2sccc2n1C)C(=O)NCc1ccc2c(c1)OCO2 (configuration not stated),10,1%[5.75 µM],-2%,4,16%,?
CCCCc1nnc(SCCSc2nnc(CCCC)n2N)n1N,22,13µM*,-12%,6,0%,3%
SMILES,Shiga inhibitor,Pf growth 96h,Pf growth 48h,CHX counter,LASV entry inh,Marburg entry inh
C[C@]12C=CC(=O)C=C1CC[C@@H]1[C@@H]2[C@@H](O)C[C@@]2(C)[C@H]1CC[C@]2(O)C(=O)COC(=O)CCC(=O)O,-10,?,?,-3,12%,-3%
CCn1c(=O)cc(SCC(=O)NCCc2ccc(OC)cc2OC)c2ccccc21,·,·,·,·,-27%[46.1 µM],-16%[46.1 µM]
Cc1cccc(N2C(=O)CSC23C(=O)N(C)c2ccccc23)c1 (configuration not stated),·,·,·,·,6%[46.1 µM],·
O=C(c1cc2ccccn2n1)N1CCN(Cc2ccccc2)CC1,63,0%,·,59*,·,·
O=C(CCn1c(=O)sc2ccccc21)Nc1cccnc1,8,?,24%,5,-4%,25%
O=C(O)c1ccccc1-c1ccccc1C(=O)Nc1ccc(-c2nc3cc(Cl)ccc3o2)cc1,62*,?,?,26*,·,·
COC(=O)c1ccccc1NC(=O)COc1ccccc1,15,21%,·,4,-11%[14.3 µM],-3%
CCOC(=O)c1c(C)[nH]c(C(=O)CSc2ccccc2)c1C,53*,220%,128%,43*,18µM*,?
